Rows were chosen to be rich in hits. Some 0.71% of all compounds tested hit in one or more screens of this group.
TexasRed fluor: Texas Red fluorescence interference in TRb-SRC2 counter-screen. 280,000 tested, 0.29% active. TRb/SRC2 Texas Red total fluorescence interference. AID 1479. Potency, µM (doses to about 106 µM), for the others: top-dose fluorescence change, negative = quenching; active = well fitted curve in either direction with a large enough effect; inconclusive = small, poorly fitted or top-dose-only effect; note: % is set by controls: 0 for no effect and ±100 for the full control effect
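Flags fluorescent or light-absorbing compounds by total fluorescence, S + 2P, at 555 nm excitation and 632 nm emission. Mixture: 20 nM Texas Red SRC2 peptide, 0.6 uM human TRb LBD, 1 uM T3, 5% DMSO; compound exposure 5 h at ambient temperature.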
BLM inh: inhibitors of human Bloom syndrome helicase BLM; 350,000 tested, 0.2% active; Potency, µM (highest dose often 56.1 µM), for inactives: at the top dose activity change, negative = inhibition, hits mostly inhibitors; recombinant BLM DNA unwinding, fluorescence dequenching;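 note: plate controls were vehicle for no effect and no enzyme for full effect; nearly all actives have a fitted effect of over 35% in size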
TRb SRC2 PPI: disrupts binding of human TR beta to SRC2. P10828. TRbeta-SRC2 peptide binding, fluorescence polarization; receptor liganded with 1 µM T3. Potency, µM (titrated, usually from 106 µM), without a hit: top-dose activity change, negative = inhibition, actives largely listed as inhibitors. 280,000 tested, 0.065% active. AID 1469;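 note: plate controls were bound peptide for no effect and peptide without receptor for full effect; nearly all actives have a fitted effect of over 50% in size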
Target sequence (P10828 whole entry, looked up): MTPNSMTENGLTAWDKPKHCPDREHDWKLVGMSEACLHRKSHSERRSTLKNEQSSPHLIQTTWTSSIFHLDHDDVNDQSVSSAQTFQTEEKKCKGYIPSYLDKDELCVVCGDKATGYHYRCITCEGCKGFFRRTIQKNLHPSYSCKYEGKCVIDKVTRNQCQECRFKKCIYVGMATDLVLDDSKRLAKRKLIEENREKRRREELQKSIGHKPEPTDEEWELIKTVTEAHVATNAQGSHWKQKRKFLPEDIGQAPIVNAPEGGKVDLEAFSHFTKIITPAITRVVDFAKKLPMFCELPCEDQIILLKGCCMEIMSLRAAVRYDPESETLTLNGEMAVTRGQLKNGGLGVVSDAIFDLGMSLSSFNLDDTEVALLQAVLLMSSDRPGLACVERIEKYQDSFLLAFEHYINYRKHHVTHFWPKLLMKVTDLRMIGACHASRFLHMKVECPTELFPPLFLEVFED
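Human TRb ligand-binding domain (0.6 uM) is mixed with 20 nM Texas Red SRC2 peptide and 1 uM T3; after compound addition and 5 hr at ambient temperature, polarization is measured and normalized to unbound and bound controls.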
ERG-DNA inh: inhibitors of human ERG Ets domain-DNA interaction | fluorescence polarization, His-ERG Ets domain / labelled DNA | Potency, µM (doses to about 76.9 µM), for inactives: at the highest dose FP activity, negative = inhibition, actives largely listed as inhibitors | 370,000 tested, 0.028% active; active = well fitted inhibition curve with a large enough effect in the polarisation, with a control signal flat; inconclusive = small, poorly fitted or top-dose-only effect, or effect the other way, or a change in a side signal; inactive = no such curve, though single readings can be large or run the other way; the % refers to the polarisation;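 note: polarization taken with two DNA probes labelled with fluorescein and Texas red; % of control where 0% means no effect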
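His-tagged ERG Ets domain (1 uM in the protein solution; 300mM KCl, 50mM Tris-HCl, 1mM EDTA, 1mM DTT, pH 7.5) received compound, then a probe mix of 5 nM fluorescein-DNA and 100nM Texas-615-DNA. Fluorescence polarization was read for both dyes.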
RECQ1 inh: RECQ1 (human) helicase inhibition | P46063 | RECQ1 DNA unwinding, red fluorescence kinetic read | Potency, µM (titrated, usually from 57.3 µM), for inactives: at the highest dose activity, negative = inhibition, hits mostly inhibitors | 240,000 tested, 0.54% active;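 note: plate controls were vehicle for no effect and no enzyme for full effect; nearly all actives have a fitted effect of over 30% in size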
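50 nM RECQ1T1 preincubated 15 min with compound in Tris pH 8.0 buffer with MgCl2, DTT, Tween-20 and 2.5 ug/ml poly(dI-dC); started with 200 nM TAMRA/BHQ-2 forked duplex and 2 mM ATP. Unwinding read as fluorescence (525/598 nm), two reads 2 h apart.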
RGS12 GoLoco inh: RGS12 GoLoco-Gai1 interaction inhibition; P63096; Gai1:RGS12 GoLoco peptide FP, rhodamine, 10 min; Potency, µM (highest dose often 61.6 µM), for inactives: top-dose activity, negative = inhibition, most hits filed as inhibitors; 230,000 tested, 0.44% active; AID 880; active = well fitted inhibition curve with a large enough effect, not every such curve was filed as active; inactive = no such curve, though single readings can be large or run the other way; note: % is set by controls: 0 for no effect and ±100 for the full control effect; nearly all actives have a fitted effect of over 30% in size
Target sequence (P63096 whole entry, looked up): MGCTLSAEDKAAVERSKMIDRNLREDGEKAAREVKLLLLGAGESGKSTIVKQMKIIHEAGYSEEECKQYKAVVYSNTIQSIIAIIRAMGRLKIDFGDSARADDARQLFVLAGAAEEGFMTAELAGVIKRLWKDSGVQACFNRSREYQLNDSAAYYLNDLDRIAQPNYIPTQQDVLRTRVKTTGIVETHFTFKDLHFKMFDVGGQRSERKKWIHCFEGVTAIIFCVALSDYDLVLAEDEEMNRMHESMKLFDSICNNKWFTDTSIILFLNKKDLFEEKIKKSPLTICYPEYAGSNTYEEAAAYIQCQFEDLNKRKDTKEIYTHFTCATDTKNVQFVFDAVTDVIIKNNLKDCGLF
* = called active by the depositor; [ ] = remark or other dose. Unless noted, calls come from the whole dose curve; as a rule, active = well fitted curve in the direction sought with a large enough effect; inconclusive = small, poorly fitted or top-dose-only effect, or another doubt; inactive = no such curve, though single readings can be large; an effect the other way counts as inactive or inconclusive. Potency is the fitted concentration of half-maximal effect.

How did O=c1cc(-c2ccc(O)cc2O)oc2ccccc12 do in these assays?
TexasRed fluor: -1.9%; BLM inh: 1.6%; TRb SRC2 PPI: -0.3%; RECQ1 inh: -5.5%; RGS12 GoLoco inh: 2.4%

What do the screens show for `COc1cc(OC)cc(C(=O)OCC(=O)Nc2ccc(N3CCCCC3)cc2)c1`?
TexasRed fluor: -1.5%; BLM inh: -1.3%; TRb SRC2 PPI: 1.8%; ERG-DNA inh: -1.2%; RECQ1 inh: inactive; RGS12 GoLoco inh: 17.8µM*

How did Nc1ccc(C(=O)OCC(=O)N2CCc3ccccc3C2)cc1[N+](=O)[O-] do in these assays?
TexasRed fluor: -0.8%; BLM inh: -13.6%; TRb SRC2 PPI: -10.6%; ERG-DNA inh: -16.7%; RECQ1 inh: 13.0%; RGS12 GoLoco inh: 1.3%

What do the screens show for `O=C(NC1CCCCCC1)C1CCN(C(=O)N2CCOc3ccccc32)CC1`?
TexasRed fluor: -0.3%; BLM inh: -2.8%; TRb SRC2 PPI: 2.5%; ERG-DNA inh: -5.1%

Results for O=C1OC(c2ccc(F)cc2)=C/C1=C\c1ccc(O)cc1 ?
BLM inh: -3.6%; ERG-DNA inh: 6.3%

How did CCN1CCN(C(c2cccc(Cl)c2)c2c(O)cc(C)n(CCOC)c2=O)CC1 (configuration not stated) do in these assays?
TexasRed fluor: 1.1%; BLM inh: -0.3%; TRb SRC2 PPI: 2.5%; ERG-DNA inh: 2.4%

What do the screens show for `CCCCOCCOCCO`?
TexasRed fluor: -1.8%[201 µM]; TRb SRC2 PPI: -8.0%[201 µM]

Results for O=C(O)c1cccc(-n2cccc2/C=C2\SC(=O)N(Cc3ccccc3F)C2=O)c1 ?
TexasRed fluor: -0.4%; BLM inh: -13.9%; TRb SRC2 PPI: -1.4%; ERG-DNA inh: 4.2%; RECQ1 inh: -19.5%; RGS12 GoLoco inh: -18.6%

Results for Oc1ccc(/C=N/NC(=S)Nc2cccnc2)cc1O ?
TexasRed fluor: -8.7%; BLM inh: -5.1%; TRb SRC2 PPI: -4.3%; ERG-DNA inh: 10.2%; RECQ1 inh: 8.91µM*; RGS12 GoLoco inh: -3.3%

What do the screens show for `O=C(Nc1cc2c(cc1C(=O)c1ccccc1Br)OCCO2)c1ccccc1`?
TexasRed fluor: -14.8%; BLM inh: -10.3%; TRb SRC2 PPI: -0.9%; ERG-DNA inh: -1.9%

What do the screens show for `Cc1ccc(C)c(Cn2c(=O)cc(C)c3c(C)nn(-c4cccc(F)c4)c32)c1`?
TexasRed fluor: -15.1%; BLM inh: -3.0%; TRb SRC2 PPI: 0.0%; ERG-DNA inh: -0.1%

Results for CCOC(=O)c1ccccc1NC(=O)c1cnc(N2CCOCC2)c2ccccc12 ?
TexasRed fluor: 1.6%; BLM inh: -8.7%; TRb SRC2 PPI: 2.1%; ERG-DNA inh: -5.1%

What do the screens show for `COc1ccc(N2CCN(C(CNC(=O)C(=O)NCc3ccc(C)cc3)c3cccnc3)CC2)cc1` (configuration not stated)?
TexasRed fluor: 6.2%; BLM inh: -2.5%; TRb SRC2 PPI: 0.6%; ERG-DNA inh: -6.3%

Results for COc1ccc(N2CCN(C(CNC(=O)C(=O)NCc3cccnc3)c3cccnc3)CC2)cc1 (configuration not stated) ?
TexasRed fluor: 56.2µM*[quencher]; BLM inh: 2.5%; TRb SRC2 PPI: -19.6%; ERG-DNA inh: -1.1%

How did Cc1cccc(NC(=O)Cn2c(=O)n(CCc3ccccc3)c(=O)c3sc4ccccc4c32)c1 do in these assays?
TexasRed fluor: -0.1%; BLM inh: 4.1%; TRb SRC2 PPI: -8.0%; ERG-DNA inh: -2.7%

Results for CC(C)(C)c1ccc(/C=N/NC(=S)Nc2cccnc2)cc1 ?
TexasRed fluor: 0.0%; BLM inh: -5.9%; TRb SRC2 PPI: -1.8%; RECQ1 inh: inactive; RGS12 GoLoco inh: -0.3%

What do the screens show for `CC(=O)N[C@@H]1C(O[C@H]2O[C@H](C(=O)O)C(O)[C@H](O)[C@H]2O)[C@H](O)[C@@H](CO)O[C@H]1O[C@@H]1C(C(=O)O)O[C@@H](O[C@H]2[C@H](O)[C@@H](CO)OC(O)[C@@H]2NC(C)=O)[C@H](O)[C@H]1O` (some centres not stated)?
BLM inh: 0.9%

Results for O=C(Nc1cc2c(cc1C(=O)c1ccccc1Cl)OCCO2)c1ccccc1 ?
TexasRed fluor: 0.0891µM*[quencher]; BLM inh: -10.9%; TRb SRC2 PPI: inconclusive; ERG-DNA inh: 0.1%

Results for C[N+](C)(C)CCN(Cc1ccc(Cl)cc1)c1ccccn1 ?
TexasRed fluor: -1.8%; BLM inh: 3.2%; TRb SRC2 PPI: 2.8%; ERG-DNA inh: -1.7%; RECQ1 inh: -2.7%; RGS12 GoLoco inh: 6.31µM*

What do the screens show for `COc1cc(OC)cc(C(=O)NCC(=O)OCC(=O)c2cc(C)n(Cc3ccco3)c2C)c1`?
TexasRed fluor: 0.3%; BLM inh: -13.4%; TRb SRC2 PPI: -5.4%; ERG-DNA inh: 27.5%; RECQ1 inh: -18.9%; RGS12 GoLoco inh: 7.0%

How did O=C(O)c1ccc(Cl)c(S(=O)(=O)N(Cc2ccccc2)c2ccccc2)c1 do in these assays?
BLM inh: 2.1%; ERG-DNA inh: 4.1%

Results for N#CC(C#N)=C1C=C2C=C(N3CCCCCC3)CCC2CC1 (configuration not stated) ?
TexasRed fluor: 10.4%; BLM inh: 12.6µM*; TRb SRC2 PPI: -4.8%; ERG-DNA inh: inconclusive; RECQ1 inh: 28.2µM*; RGS12 GoLoco inh: -115.2%

How did CC(=O)Nc1ccc(NC2=C/C(=N/S(=O)(=O)c3cccs3)c3ccccc3C2=O)cc1 do in these assays?
TexasRed fluor: -24.0%; BLM inh: 22.4µM*; TRb SRC2 PPI: -16.8%; ERG-DNA inh: 7.1%; RECQ1 inh: 11.9%; RGS12 GoLoco inh: 14.6%

How did Cc1c(Cl)cccc1N1CC(C)(C)C1=O do in these assays?
TexasRed fluor: -0.9%; BLM inh: -0.4%; TRb SRC2 PPI: -4.3%; ERG-DNA inh: 5.2%; RECQ1 inh: 17.8µM*; RGS12 GoLoco inh: 0.4%

Results for COC(=O)c1ccc(NC(=O)C(=O)NCCc2csc(-c3ccc(F)cc3)n2)cc1 ?
TexasRed fluor: 0.0004µM*[quencher]; BLM inh: -0.9%; TRb SRC2 PPI: -10.1%; ERG-DNA inh: 5.2%

How did O=c1cc(-c2ccc(O)c(O)c2)oc2cc(OC3OC(CO)C(O)C(O)C3O)cc(O)c12 (configuration not stated) do in these assays?
TexasRed fluor: -8.6%; BLM inh: -15.6%; TRb SRC2 PPI: -1.8%; RECQ1 inh: 20µM*; RGS12 GoLoco inh: 5.9%
